# Laboratory results published in PubChem BioAssay (NCI).
# About 83,000 compounds went through this panel and 20% of them were active in at least one assay; those are over-represented in the sample as a whole.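 The test compound was applied at a single concentration to cells in 96-well plates for 48 hours, and percent growth was recorded.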 A number with no mark means an inactive call. Active and inactive are the calls of the source. How the source made its calls: active means growth percent below 10; inactive means the rest.
# Experiments:
# Assay in all cases: NCI-60 one-dose screen, 48 h (100 = growth as untreated, 0 = no growth, -100 = all killed)
# Settings in all cases: 10 µM
# NCI-H23 lung = tested on: NCI-H23 lung
# NCI-H226 lung = tested on: NCI-H226 lung
# NCI-H322M lung = tested on: NCI-H322M lung
# HOP-62 NSCLC = tested on: HOP-62 NSCLC
# HOP-92 NSCLC = tested on: HOP-92 NSCLC
# NCI-H522 lung = tested on: NCI-H522 lung
# A549/ATCC NSCLC = tested on: A549/ATCC NSCLC
# 786-0 renal = tested on: 786-0 renal
# COLO 205 colon = tested on: COLO 205 colon
# NCI-H460 lung = tested on: NCI-H460 lung
SMILES,growth (NCI-H23 lung) [%],growth (NCI-H226 lung),growth (NCI-H322M lung) [%],growth (HOP-62 NSCLC) [%],growth (HOP-92 NSCLC),growth (NCI-H522 lung),growth (A549/ATCC NSCLC) [%],growth (786-0 renal) [%],growth (COLO 205 colon),growth (NCI-H460 lung) [%]
COc1ccccc1N=Nc1c(O)ccc2cc(S(=O)(=O)O)ccc12,86.8,98.2%,99.1,82.7,84.7%,85.7%,100,107,104%,–
CC1(C(N)=O)CCC(C(=O)O)C1(C)C (stereo not given),103,95.5%,95.2,–,94.3%,106%,98,98,108%,103
S=c1nn[nH]c2ccccc12,99.6,93.8%,95.6,98,–,–,96.4,111,93.4%,105
CC1(C)OC(=O)C(c2ccsc2)C(=O)O1,95,105%,102,–,104%,82.6%,84.7,108,–,113
Cc1c(O)cnc2nn(-c3ccccc3)c(=N)n12,102,100%,114,98.3,–,–,96.1,102,123%,103
CCOC(=O)C/C(C)=N\O,100,98.4%,97.9,90.2,–,–,95.6,96.1,104%,106
COC(=O)/C=C/C(=O)NC(N)=O,94.7,94.1%,107,98.8,–,–,–,103,105%,105
CCOc1ccc(/C=N/N=C(N)N)cc1OCC,92,93.3%,110,106,99.4%,99.2%,95.7,100,107%,–
Cc1ncc(C#N)c(N)n1,99,94.8%,89.1,–,87.1%,102%,106,96.4,107%,102
O=C(O)CSCSCC(=O)O,99.8,95.2%,108,91.5,–,–,–,103,100%,104
C/C(=C\c1ccc([N+](=O)[O-])cc1)C(=O)O,102,98.3%,111,–,95.1%,87.1%,91.7,96.7,–,102
CC(C)=CC(=O)OC(=O)C=C(C)C,117,93.5%,104,103,–,–,–,106,113%,106
N/N=C(/Cc1ccccc1)NNC(N)=S,99,108%,82.7,–,119%,72.4%,74.4,111,–,103
O=C(O)/C=C/C(=O)NCc1ccccc1,107,98.4%,93.5,101,–,–,–,98.9,106%,104
O=C(O)[C@@H]1[C@H]2C[C@H]3c4[nH]c5ccccc5c4CCN3C[C@@H]2CC[C@@H]1O,102,103%,110,–,109%,18.2%,101,76,123%,121
CC(=O)Cc1ccc(-c2ccccc2)cc1,95.6,91.5%,85.9,–,96.3%,111%,94.8,105,115%,103
CC(=O)NCc1cc(C)c(C)cc1C,102,93.4%,92,106,–,–,–,97.8,94.2%,104
Cc1ccc(CCCC(=O)O)c(C)c1,103,93.4%,102,95.7,–,–,–,99.4,102%,102

SMILES,growth (NCI-H23 lung) [%],growth (NCI-H226 lung),growth (NCI-H322M lung) [%],growth (HOP-62 NSCLC) [%],growth (HOP-92 NSCLC),growth (NCI-H522 lung),growth (A549/ATCC NSCLC) [%],growth (786-0 renal) [%],growth (COLO 205 colon),growth (NCI-H460 lung) [%]
Cc1cccc(CO)c1,94.5,99%,102,–,102%,105%,102,104,105%,105
Cc1c(C(=O)O)c(=O)n(-c2ccccc2)n1C,92,103%,122,96.7,–,104%,108,113,–,–
CCOC(=O)C(O)C(O)C(=O)OCC (stereo not given),100,106%,102,–,94.1%,101%,104,105,106%,103
O=C(/C(=N/O)c1ccccc1)c1ccccc1,105,91.2%,95.8,–,96.6%,109%,98.1,98.1,–,108
CC1OC(Oc2c(-c3ccc(O)c(O)c3)oc3cc(O)cc(O)c3c2=O)C(O)C(O)C1O (stereo not given),102,96.1%,106,–,88.6%,102%,102,108,104%,105
Nc1ccccc1SC(CC(=O)c1ccccc1)c1c(Cl)cccc1Cl (stereo not given),76.1,96.6%,91.8,73.4,–,–,–,96.8,–,84.8
O=C1N(C[P+](c2ccccc2)(c2ccccc2)c2ccccc2)CCCN1C[P+](c1ccccc1)(c1ccccc1)c1ccccc1,109,102%,106,–,79.5%,108%,101,103,–,107
O=C(O)c1cccc([N+](=O)[O-])c1,95,107%,97.4,–,96%,112%,105,104,113%,106
c1ccc2c(c1)Sc1ccccc1S2,99,95.9%,92.5,–,81.8%,98.6%,94.2,94.9,111%,101
CC(=O)OC1CC2C(C)(C)OC3CC(=O)OCC32C2CCC3(C)C(=CCC3c3ccoc3)C12C (stereo not given),108,98.7%,111,–,-13% (active),35.6%,104,103,76.1%,108
COc1ccc(/C=C/c2cccc[n+]2C)cc1,100,101%,93.5,77.5,–,–,–,94.3,42.1%,106
CCOC(=O)C1OC1c1ccccc1 (stereo not given),98.6,100%,101,–,99.2%,104%,102,98.3,102%,103
COCCOCCCl,102,101%,112,–,95%,101%,106,105,107%,104
C/C=C/CC(C)C(O)C1C(=O)NC(CC)C(=O)N(C)CC(=O)N(C)C(CC(C)C)C(=O)NC(C(C)C)C(=O)N(C)C(CC(C)C)C(=O)NC(C)C(=O)NC(C)C(=O)N(C)C(CC(C)C)C(=O)N(C)C(CC(C)C)C(=O)N(C)C(C(C)C)C(=O)N1C (stereo not given),20.1,5.76% (active),33.8,35.6,–,9.55% (active),17.2,41.9,-72.8% (active),–
O=C(/C=C/C(=O)c1ccccc1)c1ccccc1,99,107%,116,109,96.3%,74.8%,105,103,70.1%,–
COc1cccc(O)c1O,56.3,101%,98.6,–,93.7%,79%,101,88.1,108%,103
CSC(=N\N=C\c1ccc(N(C)C)cc1)/N=C/N(C)C,112,90%,102,–,–,107%,103,103,–,95.4
